{
  "source": "PubChem BioAssay AID1981",
  "about": "(Southern Research Specialized Biocontainment Screening …, 2009)",
  "note": "The whole screen tested about 2,200 compounds, of which about 480 (22%) were called active. No rule for the calls is given here. These entries were drawn from the full list. Results with a measured potency or affinity are listed apart.",
  "data": [
    {"assay": "S. Typhimurium GFP fluorescence modified counterscreen for PhoP regulon inhibitor project dose response (AID 1981);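 also: 0% = induced DMSO wells and 100% = uninduced wells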", "conditions": "4 h; series mostly up to 150 µM; inhibition: at the top concentration", "values": [
      {"smiles": "CCOC(=O)Cn1nnnc1C(C(C)C)N(Cc1cccs1)Cc1cc2cc(C)ccc2[nH]c1=O", "note": "(stereo unspecified)", "inhibition": "-14.5% (inactive)"},
      {"smiles": "CCN(CC)C(=O)CP(=O)(c1ccccc1)c1ccccc1", "inhibition": "-24.6% (inactive)"},
      {"smiles": "Cc1cc(C2=NNC(=NC3CC3)SC2)c(C)n1-c1ccccc1", "inhibition": "-27.7% (inactive)"},
      {"smiles": "Nc1cc(N)nc(SCC(=O)Nc2ccc3c(c2)OCCCO3)n1", "inhibition": "-1.56% (inactive)"},
      {"smiles": "COc1ccc(C(=O)N2CCN(C(=O)c3ccco3)CC2)cc1OC", "inhibition": "-6.92% (inactive)"},
      {"smiles": "CCOC(=O)c1sc2nccc(N(C)C)c2c1N=CNOCc1c(F)cccc1Cl", "inhibition": "4.36% (inactive)"},
      {"smiles": "O=C(CSc1nnc(-c2cccs2)n1-c1ccccc1)NCc1ccc2c(c1)OCO2", "inhibition": "-12.3% (inactive)"},
      {"smiles": "COc1cccc(-c2nnc(SCC(=O)Nc3ccc(OC)c(OC)c3)n2N)c1", "inhibition": "-7.18% (inactive)"},
      {"smiles": "CCCc1cc(-c2nc(N)ncc2-c2ccc3c(c2)OCCCO3)c(O)cc1OC", "inhibition": "-11.7% (inactive)"},
      {"smiles": "CCC(CC)C(=O)Nc1cccc(C(=O)N2CCCC2)c1", "inhibition": "1.33% (inactive)"},
      {"smiles": "CCOC(=O)c1[nH]c2ccccc2c1NC(=O)NC1CCCCC1", "inhibition": "0.89% (inactive)"},
      {"smiles": "CCOC(=O)CCCNC(=O)COC(=O)CCC(=O)c1ccc(F)cc1", "inhibition": "16.4% (inactive)"},
      {"smiles": "Cn1c(-c2ccc3nc(N)sc3c2)nc2cc(N)ccc21", "inhibition": "-13.2% (inactive)"},
      {"smiles": "COc1cc(C=O)ccc1OCCCOc1ccccc1[N+](=O)[O-]", "inhibition": "-2.16% (inactive)"},
      {"smiles": "CCOC(=O)COc1ccccc1/C=C\\[N+](=O)[O-]", "inhibition": "20.1% (inactive)"},
      {"smiles": "COc1ccc([N+](=O)[O-])cc1NC(=O)C(C)OC(=O)c1ccccc1C(=O)c1ccc(Cl)cc1", "note": "(stereo unspecified)", "inhibition": "-21.5% (inactive)"},
      {"smiles": "Cc1ccc(S(=O)(=O)N2CCCC2C(=O)OCc2ccco2)cc1", "note": "(stereo unspecified)", "inhibition": "16% (inactive)"},
      {"smiles": "Cc1nc2c(C(=O)NCCC(C)C)c[nH]n2c(=O)c1Cc1ccccc1F", "inhibition": "1.09% (inactive)"},
      {"smiles": "O=C(CCn1nnc(-c2cccs2)n1)NCc1ccccc1Cl", "inhibition": "-14.8% (inactive)"},
      {"smiles": "Cc1ccc(CCNC(=O)C2CCCN(S(=O)(=O)c3c(C)noc3C)C2)cc1", "note": "(stereo unspecified)", "inhibition": "4.87% (inactive)"},
      {"smiles": "CC(C)Cn1c(-c2ccccc2)nc2ccccc2c1=O", "inhibition": "-3.38% (inactive)"},
      {"smiles": "COc1ccc(Cl)cc1C(=O)CSc1nc(N)cc(N)n1", "inhibition": "-5.16% (inactive)"},
      {"smiles": "COc1ccc(-c2c/c(=N\\c3nc(-c4ccccc4)c(C)s3)c3ccccc3o2)cc1O", "inhibition": "6.27% (inactive)"},
      {"smiles": "Cc1ccccc1OCC(=O)N/N=C/c1ccco1", "inhibition": "-1.78% (inactive)"},
      {"smiles": "O=C(N/N=C/c1ccc(F)cc1)c1cc(-c2ccco2)nc2ccccc12", "inhibition": "3.68% (inactive)"},
      {"smiles": "Cc1ccc(NC(=O)CO/N=C(\\N)c2nonc2N)cc1", "inhibition": "-2.61% (inactive)"},
      {"smiles": "COC(=O)c1ccc(NC(=S)Nc2ccc3ccccc3c2)cc1", "inhibition": "19.2% (inactive)"},
      {"smiles": "Cn1ccnc1SCC(=O)Nc1sccc1C#N", "inhibition": "-14% (inactive)"},
      {"smiles": "NC1=NC2=C(CCCC2)C2(CCCCC2)S1", "inhibition": "3.33% (inactive)"},
      {"smiles": "CCCCn1c(O)c(C(CC)=Nc2ccc3c(c2)CCC3)c(=O)[nH]c1=O", "inhibition": "0.23% (inactive)"},
      {"smiles": "CC(C)c1ccc(O)c(NC(=O)c2cncc(Br)c2)c1", "inhibition": "-16.4% (inactive)"}
    ]}
  ]
}
